FAS TE block: FAS thioesterase domain inhibitors, primary screen, biochemical, fluorescence intensity, uHTS. Fatty acid synthase (Homo sapiens), P49327. recombinant FAS-TE, OMFH fluorogenic substrate, fluorescence endpoint. inhibition, % at 15 µM. hit rate 0.67% among 360,000. AID 602261, 2012;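 active = compounds whose normalised, plate-corrected inhibition of enzyme fluorescence in the single-dose primary screen is 50% or more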;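 also: 0% = DMSO with enzyme and 100% = substrate without enzyme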
GRIN3A LBD mod: binders of NR3A ligand-binding domain, primary screen, biophysical, differential scanning fluorimetry, uHTS; Glutamate receptor ionotropic, NMDA 3A (GRIN3A) ligand-binding domain; NR3A LBD differential scanning fluorimetry, Tm shift; 0% = protein alone, 100% = glycine-bound protein; Tm shift relative to glycine control, % at 25 µM; hit rate 2.5% among 340,000; AID 1259313, 2017;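 active = melting temperature shift of at least 10% of the positive control shift, at one fixed dose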
NadD block: inhibitors of S. aureus NadD, primary screen, biochemical, colorimetric, uHTS; hit rate 0.78% among 360,000; purified NadD enzyme, colorimetric absorbance read-out; inhibition, % at 20 µM; in the data active = inhibition above about 26%
rCAG binder: binders of r(CAG) RNA repeats, primary screen, biochemical, fluorescence. r(CAG) RNA repeat, TO-PRO-1 dye displacement fluorescence. inhibition, % at 3 µM. hit rate 1.3% among 370,000. AID 651821, 2012;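 active = inhibition above the plate cutoff, the mean of all test compounds on that plate plus 3 SD, cut at about 35% in these data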;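 also: 0% = DMSO alone and 100% = 100 µM mitoxantrone as full dye displacement; higher means more dye released from RNA so lower well fluorescence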
rCAG bind conf: small molecules binding CAG repeat RNA – biochemical, fluorescence, confirmation. shares compounds with rCAG binder. r(CAG) RNA repeat, TO-PRO-1 dye displacement fluorescence. inhibition, % at 3 µM. hit rate 70% among 4,300. AID 652065, 2013;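 active = inhibition above a per-plate cutoff, the mean inhibition of sample wells plus 3 SD, cut at about 35% in these data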;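 also: loss of TO-PRO-1 fluorescence as compound displaces dye from 1x1 AA loop RNA; 0% = DMSO only wells and 100% = 100 µM mitoxantrone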
dCAG dye counter: displacement of TO-PRO-1 from CAG DNA duplex, counter-screen for rCAG RNA repeat binder project, biochemical, fluorescence, TO-PRO-1 dye, d(CAG) DNA oligo. shares compounds with rCAG binder. d(CAG) DNA oligo TO-PRO-1 dye displacement. inhibition, % at 3 µM. hit rate 94% among 4,300;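 active = inhibition above its plate's cutoff, the mean test-well inhibition plus 3 SD, cut at about 4.8% in these data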;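 also: 0% = DNA dye mix with DMSO and 100% = 100 µM mitoxantrone; hits displace the dye from DNA and so lower well fluorescence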
* hit, by the source's call; nt = no result given. In the library only some 4.3% were active in any assay of this set; here they are far more common.

SMILES	FAS TE block	GRIN3A LBD mod	NadD block	rCAG binder	rCAG bind conf	dCAG dye counter
N=c1c2c(-c3ccccc3)c(-c3ccccc3)n(CCc3ccccc3)c2ncn1C1CCC(O)CC1 (configuration not stated)	nt	nt	nt	10.2	nt	nt
O=C(/C=C/c1ccco1)NC(=S)Nc1ccc(Cl)cn1	0.5	-1.9	8.6	38.6*	13.7	6.9*
COC(=O)C1=C(C)N(Cc2cccc(C(F)(F)F)c2)C(=NCc2ccc3c(c2)OCO3)NC1c1cccc(F)c1 (configuration not stated)	nt	nt	nt	5.1	nt	nt
COc1ccccc1Nc1cc2cc(Br)ccc2c(=O)[nH]1	31.5	-7.3	13.9	13.8	nt	nt
CCN(CC)S(=O)(=O)c1cccc(-c2nn(-c3ccccc3)cc2/C=C(\C#N)C(=O)NCc2ccco2)c1	15.7	2.1	10.6	5.4	nt	nt
O=C(Nc1ccc(C(=O)O)cc1)/C(=C\c1ccc2c(c1)OCO2)NC(=O)c1ccc(Br)cc1	2.6	0.4	2.9	39.0*	26.8	8.0*
Cc1nn(-c2ccccc2)c(Cl)c1/C=N/Nc1ccc(S(=O)(=O)Nc2ccccc2C(=O)O)cc1[N+](=O)[O-]	-66.8	1.4	20.4	52.2*	91.8*	64.7*
C=CCSc1nnc(-c2ccccc2N=Cc2c(C)[nH]n(-c3ccccc3)c2=O)c(=O)[nH]1	3.1	-1.6	8.9	40.8*	32.9	9.6*
CCOC1=C/C(=C/c2c(N)n3nc(-c4ccccc4)sc3nc2=O)C=CC1=O	-3.3	8.2	43.5*	48.7*	58.8*	24.7*
CCCCNc1c(-c2ccc(OC)c(Sc3ccc(OC)cc3)c2)nc2cnccn12	28.4	-14.5	-2.2	4.1	nt	nt
COc1cccc(C2C(C(=O)Nc3ccccc3)=C(C)N=c3s/c(=C/c4ccc(OCC(=O)O)cc4)c(=O)n32)c1 (configuration not stated)	-2.8	-6.5	17.3	72.1*	81.8*	50.2*
O=c1oc2ccccc2c2oc3cc(O)c(O)cc3c12	12.2	0.9	3.5	40.6*	52.7*	27.5*
O=[N+]([O-])c1cc(Br)cc(C=Nc2ccc3c(c2)OCO3)c1O	3.1	6.1	18.1	57.8*	40.5*	16.6*
Cc1ccc(S(=O)(=O)Nc2nc(C)c(NC(=O)Nc3ccc(Cl)cc3Cl)s2)cc1	4.4	28.1*	15.7	61.9*	58.9*	23.7*
Cc1noc(NS(=O)(=O)c2ccc(NC(=O)/C=C/c3ccccc3)cc2)c1C	-2.1	-2.4	-5.0	38.9*	37.5*	6.7*
O=C(CCCN1C(=O)/C(=C\c2cccs2)SC1=S)Nc1ccc(O)cc1C(=O)O	-7.8	4.5	-6.5	60.0*	59.6*	22.7*
COC(=O)C1OC1c1cc([N+](=O)[O-])ccc1OC (configuration not stated)	0.1	-0.2	1.0	2.2	nt	nt
Fc1cccc(Cc2c(-c3ccc(Cl)cc3)nc3ccc(Br)cn23)c1	29.6	nt	8.0	49.0*	13.5	4.6*
CCCn1c(N)c(N2CCCCC2)c(=O)n(CC(=O)Nc2ccc(OC(F)(F)F)cc2)c1=O	-7.3	3.7	1.6	37.4*	1.9	0.3
CCn1c(COc2ccc3ccccc3c2C)nnc1SCC(=O)Nc1cccc(C(=O)O)c1	-4.5	0.4	2.6	67.6*	60.3*	26.9*
COc1ccc(-n2c(SCC(=O)Nc3ccc(Cl)cc3)nc(O)c(Cc3ccccc3)c2=O)cc1	6.6	10.3*	2.9	62.5*	53.9*	19.7*
COc1cccc(OC)c1C(=O)Nc1cccc(S(=O)(=O)Nc2ccccc2Cl)c1	-1.9	-0.3	4.8	15.5	nt	nt
c1coc(CNC2CCCCC2)c1	-5.7	-0.4	8.3	2.5	nt	nt
COc1ccc2c(c1)c(CC(=O)Nc1cc(C)ccc1C)c(C)n2C(=O)c1ccc(Cl)cc1	21.4	-4.3	4.7	9.2	nt	nt
C[C@@H]1COc2cccc(F)c2S(=O)(=O)N1C	nt	nt	nt	0.8	nt	nt
SMILES	FAS TE block	GRIN3A LBD mod	NadD block	rCAG binder	rCAG bind conf	dCAG dye counter
CCCOc1ccc(C(CC(=O)O)NC(=O)c2sc3ccccc3c2Cl)cc1 (configuration not stated)	-4.4	1.7	3.8	53.0*	42.4*	9.9*
COc1ccc(OC)c(NC(=O)C2CC(=O)N(CCc3ccc(F)cc3)C2)c1 (configuration not stated)	-6.1	-2.6	3.9	nt	nt	nt
CCCCNC(=O)c1onc(CSc2cccc(OCC)c2)c1C(=O)O	-5.3	1.8	-8.1	44.8*	20.3	1.2
COC(=O)[C@]12C[C@H](CC(=O)NCCCCc3ccccc3)C(=O)N(Cc3ccco3)C1=C[C@H](C(C)C)O[C@@H]2C1CC1	nt	nt	nt	1.0	nt	nt
CCCC[C@@H]1C=C(C(=O)O)[C@H](c2ccc(C#N)cc2)N1S(=O)(=O)c1ccc(C)cc1	-3.0	0.8	-0.4	52.6*	32.6	7.9*
Cc1noc(NS(=O)(=O)c2ccc(NC(=O)c3oc4ccc(Cl)cc4c3C)cc2)c1C	-1.8	1.8	9.9	87.9*	84.8*	47.6*
COc1ccccc1C(=O)CSc1nnc(-c2ccncc2)n1-c1ccc(Cl)cc1	nt	nt	nt	4.2	nt	nt
O=C(O)/C(=C\c1cccc(O)c1)c1ccc(S(=O)(=O)N2CCCC2)s1	-3.2	-3.0	3.5	9.4	nt	nt
O=C(OCc1cn(Cc2cccc(F)c2F)nn1)N1CCCC1	nt	nt	nt	0.4	nt	nt
COc1ccc(Cl)c(NC(=O)C/C(C)=N/NC(=O)CCc2ccccc2)c1	6.7	-2.2	0.1	37.1*	2.6	-0.1
Cc1nn(-c2ccccc2)c(Cl)c1/C=N/NS(=O)(=O)c1ccc(Br)cc1	20.5	16.8*	2.5	48.3*	42.0*	11.0*
Cc1ccc2c(=O)cc(C(=O)Nc3ccc(S(=O)(=O)Nc4onc(C)c4C)cc3)oc2c1	-2.4	-4.1	0.3	61.0*	37.2*	11.3*
COc1cc(NC(=O)c2ccccc2)ccc1NC(=O)c1cc2ccccc2o1	2.8	1.6	-3.0	0.7	nt	nt
CC[C@@H](OP(=O)(O)[C@@H](C)N)C(=O)O	nt	nt	nt	1.0	nt	nt
Cc1ccc(S(=O)(=O)Oc2ccc(/C=C(/NC(=O)c3ccccc3)C(=O)O)cc2)cc1	-0.2	11.4*	1.4	39.8*	36.9*	9.3*
COC(=O)c1cc(-c2cc3ccccc3s2)c(=O)n2c1CCC2	nt	nt	nt	2.1	nt	nt
COc1ccc(NC(=O)CCCN2C(=O)/C(=C\c3ccco3)SC2=S)cc1	7.8	-0.4	9.0	16.5	nt	nt
Cc1ccc(OCC(=O)Nc2cc(NC(=O)COc3ccc(C)cc3)cc(C(=O)O)c2)cc1	-2.2	0.5	5.8	70.0*	64.4*	25.2*
COc1ccc(C(=O)N/N=C/c2ccc(OC(=O)c3ccccc3)cc2)cc1	-9.9	1.4	3.5	3.6	nt	nt
